GPR151 activ: activators of human GPR151 | 650,000 compounds, 1% hits | activation, % at 11.2 µM | PathHunter beta-arrestin GPR151 cells, luminescence; in the data active = activation above about 4.9%;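 also: 0% = median of compound wells and 100% = cells with positive control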
TEAD-YAP block: TEAD-YAP interaction inhibition. HEK-TIYL cells, TEAD-Gal4/YAP UAS-luciferase luminescence. inhibition, % at 9.12 µM. 640,000 compounds, 1.4% hits; in the data active = inhibition above about 32%;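 also: 0% = median of test compound wells and 100% = reference inhibitor wells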
FBW7 activator: activators of human E3 ligase FBW7 | Q969H0 | AlphaScreen FBW7–phospho-cyclin E peptide binding, activator screen | normalized activity (activation), % at 26.1 µM | 650,000 compounds, 0.13% hits; in the data active = normalized activity above about 1.9%;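 also: purified mutant Fbw7 with reduced substrate affinity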
Target sequence (Q969H0 whole entry, looked up): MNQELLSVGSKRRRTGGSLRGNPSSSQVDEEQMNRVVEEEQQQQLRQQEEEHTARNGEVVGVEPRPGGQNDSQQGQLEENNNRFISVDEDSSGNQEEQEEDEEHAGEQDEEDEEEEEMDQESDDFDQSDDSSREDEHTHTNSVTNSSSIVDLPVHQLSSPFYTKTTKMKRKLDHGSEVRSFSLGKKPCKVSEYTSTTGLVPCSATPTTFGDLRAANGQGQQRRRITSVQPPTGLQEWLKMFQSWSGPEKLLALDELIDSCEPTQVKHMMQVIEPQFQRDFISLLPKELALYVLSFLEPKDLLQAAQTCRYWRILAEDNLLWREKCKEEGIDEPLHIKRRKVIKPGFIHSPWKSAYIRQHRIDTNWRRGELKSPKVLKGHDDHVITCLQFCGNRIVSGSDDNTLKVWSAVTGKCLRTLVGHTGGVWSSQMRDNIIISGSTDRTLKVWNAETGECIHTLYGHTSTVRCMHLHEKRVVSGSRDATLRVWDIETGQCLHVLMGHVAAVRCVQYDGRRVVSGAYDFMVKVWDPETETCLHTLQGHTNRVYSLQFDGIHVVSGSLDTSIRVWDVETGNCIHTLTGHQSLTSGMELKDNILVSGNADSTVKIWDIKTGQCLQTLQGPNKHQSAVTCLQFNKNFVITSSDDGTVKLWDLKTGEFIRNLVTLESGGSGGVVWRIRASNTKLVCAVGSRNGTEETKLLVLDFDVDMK
MITF inh: inhibitors of human MITF. 650,000 compounds, 0.91% hits. AID 1259374. AlphaScreen MITF homodimerization, bead proximity signal. inhibition, % at 2.6 µM. O75030; in the data active = inhibition above about 50%;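 also: 0% = vehicle wells with protein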
Numbers without * were called inactive. Sampled rows, rich in hits. Any-hit rate of the full collection: about 3.4%.

SMILES | GPR151 activ | TEAD-YAP block | FBW7 activator | MITF inh
COC(=O)Cc1c(C)c2ccc(OCC(=O)Nc3ccc(C)cc3)c(C)c2oc1=O | -0.3 | 1.1 | 0.0 | 3.1
CC(NC(=O)c1cnc2ccccn12)c1ccc(F)cc1 (configuration not stated) | 0.2 | 11.2 | 2.8* | 23.6
COc1ccc(-n2nc(C(=O)Nc3ccccc3OC)c3ccccc3c2=O)cc1 | 1.1 | 5.0 | -0.1 | 2.4
CC(=O)N1c2ccc(-c3csc(NC(=O)c4ccncc4)n3)cc2CC1C (configuration not stated) | 0.3 | 68.5* | 0.0 | -8.9
O=S(=O)(NCc1ccc(F)cc1)c1ccccc1F | -0.3 | -11.4 | -0.1 | 0.1
CC1=CC(=O)C=C(C)C1=NOC(=O)c1ccc(Cl)cc1 | -0.2 | 7.9 | 0.1 | 72.6*
CCN(CC)c1ccc(-c2nc3cc(NC(=O)c4ccc(OC)c(OC)c4)ccc3o2)cc1 | -1.1 | -21.9 | 2.4* | 21.4
COc1ccc(OC)c(NC(=O)c2c(Cl)nc(Cl)c(Cl)c2Cl)c1 | -1.4 | 64.4* | 0.1 | -5.2
Cc1ccc2nc(-c3ccc(SCC(N)=O)nc3)[nH]c2c1 | 1.4 | 53.1* | -0.1 | -5.3
COc1ccc(NS(=O)(=O)c2cc(Br)cc3c2N(C(C)=O)CC3)cc1 | 1.0 | 44.2* | 0.1 | 9.8
O=C(Oc1cc(O)cc2c1C[C@@H](OC(=O)c1cc(O)c(O)c(O)c1)[C@@H](c1cc(O)c(O)c(O)c1)O2)c1cc(O)c(O)c(O)c1 | -1.0 | -1.7 | 0.1 | 62.3*
COc1ccc(S(=O)(=O)NCc2cccnc2)c2ccccc12 | -0.3 | 0.9 | 1.0 | 9.9
CCCCC(=O)N(CCn1cccn1)c1nc2c(F)cccc2s1 | -0.4 | 0.2 | 0.1 | -1.5
CN(C)CCN(Cc1ccccc1)C(=O)Nc1ccc(-c2cn[nH]c2)cc1 | 0.9 | -0.6 | -0.1 | 4.3
COC(=O)c1sc2nc3c(c(-c4ccc(C)o4)c2c1N)CCCC3 | 2.9 | 4.7 | 0.0 | -6.7
Cc1ccc(C)c(NC(=O)c2cc(Br)ccc2Cl)c1 | 0.7 | 9.1 | 0.0 | -6.0
CC(=O)Nc1ccc(NC(=O)C(Cl)(Cl)Cl)cc1 | 0.2 | 4.0 | 0.1 | 12.9
CCOC(=O)/C=C1/Nc2ccccc2C(c2ccccc2)(c2ccccc2)N1 | 0.1 | 12.8 | 0.0 | 2.6
COc1ccc(/C=C2\SC(=Nc3cc(C)cc(C)c3)NC2=O)c(OC)c1 | 0.0 | 57.2* | -0.5 | 0.2
N#CCCn1cc(C(=O)N2CCOCC2)c(-c2cccc([N+](=O)[O-])c2)n1 | 0.3 | 2.0 | -0.2 | 7.7
Cc1ccc(CNC(=O)c2cnc3ccccn23)o1 | -1.1 | -23.2 | 2.1* | 26.7
O=C(Nc1ccc(F)c(F)c1)c1ccc(F)c(S(=O)(=O)NCc2ccco2)c1 | -0.1 | 38.2* | 0.5 | 3.4
CCOC(=O)C1=CN(C(C)C)C=C(C(=O)OCC)C1c1cccs1 | -2.1 | 4.4 | 0.4 | -25.1
CNC(=O)c1cc2c(=O)n3cccc(C)c3nc2n(Cc2ccco2)c1=N | -1.2 | 19.8 | 0.3 | 30.2
COc1ccc(C(=O)Nc2nc3c(Cl)cccc3s2)c(OC)c1 | 0.9 | 78.0* | -0.1 | -16.7
SMILES | GPR151 activ | TEAD-YAP block | FBW7 activator | MITF inh
O=C(Nc1ccc2nc3n(c(=O)c2c1)CCCCC3)c1cc([N+](=O)[O-])ccc1F | 0.9 | 28.9 | -0.1 | 0.0
C=CCOc1ccc(C(=O)Nc2ccccn2)cc1 | -7.8 | 51.6* | 0.1 | 10.3
CCN(CC)C(=O)c1cn(CCC#N)nc1-c1ccc(F)cc1 | -1.2 | -4.3 | 2.1* | 10.3
CCCCC[n+]1c(/C=C2\Sc3ccccc3N2CC)ccc2ccccc21 | 3.4 | 83.1* | -0.2 | 13.4
CCNC(=O)[C@@H]1C[C@H](NCc2cccc(F)c2)CN1Cc1cccc2ccccc12 | 0.6 | -9.4 | -0.1 | 3.7
COc1ccc(CN2CCN(C(=O)c3ccc(S(=O)(=O)c4ccc(F)cc4)c([N+](=O)[O-])c3)CC2)c(OC)c1OC | -0.5 | 42.8* | 0.3 | -10.6
CCN(c1ccc(OC)cc1)c1c(-c2ccccc2)c(=O)c1=O | 0.0 | 48.4* | -0.1 | 11.5
O=C(CCC(=O)Nc1ccc2c(c1)OCCO2)Nc1ccc2c(c1)OCCO2 | -2.0 | 0.7 | 0.0 | 16.3
COc1ccc(-n2ncc3c(N4CCOCC4)ncnc32)cc1 | -4.9 | 90.6* | -0.1 | 0.9
O=C(Nc1nnc(-c2cccnc2)o1)C(c1ccccc1)c1ccccc1 | -1.1 | 1.4 | -0.1 | 2.9
CNC(=O)c1ccccc1Nc1cc(Nc2ccc(N3CCOCC3)cc2C)ncc1C(F)(F)F | 0.5 | 71.2* | -0.1 | 5.1
CC(C)Oc1ccc(C(=O)Nc2sc3c(c2C#N)CCC3)cc1 | -0.7 | 0.9 | 0.3 | 8.0
Cc1ncc(CO)c(/C=N/NC(=O)c2ccc(C(C)(C)C)cc2)c1O | 0.4 | 82.6* | -0.3 | 14.7
Cc1ncc(CO)c(/C=N/Nc2nc3ccccc3[nH]2)c1O | 0.5 | -11.3 | -1.3 | 85.5*
CCC(=O)Nc1ccc(NC(=O)CSc2nc3cccnc3n2C2CCCCC2)cc1 | 0.3 | 7.3 | 0.6 | 8.9
